Calls of active or inactive are those of the source. How the source made its calls: active means hit-call score of the fitted dose curve at least 0.9, where 1 is the maximum; inactive means score below 0.9.
What was measured:
[1] = ATG_CRE_CIS: Attagene CIS-FACTORIAL HepG2 Assay for human cAMP Responsive Element (CRE) binding protein 3 (AID 2282926); settings: HepG2 CRE cis-reporter, Attagene multiplexed mRNA; actives raise or lower the signal
Outline: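 Human liver HepG2, transient MRTU transfection, 24 h compound exposure. Total RNA → oligo(dT) RT → PCR → 6-FAM primer extension → HpaI cut → CE. Activity called both directions vs DMSO.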

[2] = biological target: CCAAT/enhancer-binding protein beta (Homo sapiens) (UniProt P17676); test: ATG_C_EBP_CIS: Attagene CIS-FACTORIAL HepG2 Assay for human CCAAT/Enhancer Binding Protein (C/EBP) beta (AID 2282927); settings: HepG2 Attagene cis-factorial transcription factor reporter; actives raise or lower the signal
Chain of CCAAT/enhancer-binding protein beta (Homo sapiens) (P17676 whole entry, looked up): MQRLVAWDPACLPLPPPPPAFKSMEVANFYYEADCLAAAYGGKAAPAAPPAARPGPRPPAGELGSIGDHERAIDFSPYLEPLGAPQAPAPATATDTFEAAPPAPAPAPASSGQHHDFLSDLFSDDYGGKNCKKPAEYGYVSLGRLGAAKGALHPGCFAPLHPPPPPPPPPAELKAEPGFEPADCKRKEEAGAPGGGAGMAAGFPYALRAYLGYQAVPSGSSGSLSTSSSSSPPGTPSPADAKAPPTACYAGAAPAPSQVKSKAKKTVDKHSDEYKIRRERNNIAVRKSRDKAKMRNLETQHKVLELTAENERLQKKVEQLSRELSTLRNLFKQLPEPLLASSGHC
Outline: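 HepG2 transiently transfected with multiplexed reporter units under cis-regulatory promoters reporting endogenous C/EBPb activity. After 24 h exposure, reporter mRNA assayed by RT-PCR, fluorescent labelling, HpaI digestion and capillary electrophoresis; bidirectional fitting versus DMSO.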

[3] = ATG_DR4_LXR_CIS: Attagene CIS-FACTORIAL HepG2 Assay for human Liver X Receptor (LXR), DR4 submotif (AID 2282929); settings: HepG2 Attagene DR4 cis-reporter, mRNA transcription; actives raise or lower the signal
Outline: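 Endogenous factor activity at a DR4 cis-element is read as reporter mRNA in transiently transfected HepG2 cells. Exposure lasts 24 h; transcripts are amplified, fluorescently labelled and sized by capillary electrophoresis, with DMSO as baseline.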

[4] = biological target: Aryl hydrocarbon receptor (Homo sapiens) (UniProt P35869); test: ATG_Ahr_CIS: Attagene CIS-FACTORIAL HepG2 Assay for human Aryl Hydrocarbon Receptor (Ahr) (AID 2282930); settings: HepG2 AhR cis-factorial reporter transcription; actives raise or lower the signal
Chain of Aryl hydrocarbon receptor (Homo sapiens) (P35869 whole entry, looked up): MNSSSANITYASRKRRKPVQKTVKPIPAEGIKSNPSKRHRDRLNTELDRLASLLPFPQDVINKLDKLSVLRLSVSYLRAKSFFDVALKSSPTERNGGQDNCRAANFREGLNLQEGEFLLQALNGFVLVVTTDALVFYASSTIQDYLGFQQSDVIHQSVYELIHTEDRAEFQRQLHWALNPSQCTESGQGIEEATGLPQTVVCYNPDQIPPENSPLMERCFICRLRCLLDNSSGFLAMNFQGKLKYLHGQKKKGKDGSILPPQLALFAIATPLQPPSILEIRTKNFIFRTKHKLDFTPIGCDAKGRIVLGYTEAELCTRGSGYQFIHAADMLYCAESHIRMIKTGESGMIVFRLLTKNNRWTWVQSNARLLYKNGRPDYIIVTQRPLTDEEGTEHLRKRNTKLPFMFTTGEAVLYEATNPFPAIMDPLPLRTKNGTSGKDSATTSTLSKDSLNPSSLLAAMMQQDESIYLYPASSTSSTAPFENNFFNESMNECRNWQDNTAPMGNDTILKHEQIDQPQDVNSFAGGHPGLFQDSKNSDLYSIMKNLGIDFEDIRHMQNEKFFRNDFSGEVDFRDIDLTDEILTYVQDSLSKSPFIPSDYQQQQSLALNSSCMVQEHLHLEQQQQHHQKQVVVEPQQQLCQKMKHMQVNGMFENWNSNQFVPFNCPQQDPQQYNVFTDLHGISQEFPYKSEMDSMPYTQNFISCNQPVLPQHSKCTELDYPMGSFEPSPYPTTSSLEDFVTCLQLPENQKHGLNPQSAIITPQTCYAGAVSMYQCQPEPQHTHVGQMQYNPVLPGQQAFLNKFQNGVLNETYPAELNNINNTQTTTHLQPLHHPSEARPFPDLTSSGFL
Outline: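 HepG2 cells transiently transfected with cis-element-driven multiplexed reporter units; endogenous AhR activity read as reporter mRNA 24 h after dosing, via RT-PCR, 6-FAM labelling, HpaI digestion and capillary electrophoresis. Bidirectional fit relative to DMSO.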

[5] = ATG_AP_1_CIS: Attagene CIS-FACTORIAL HepG2 Assay for human Activator Protein 1 (AP-1) (AID 2282931); settings: HepG2 Attagene cis-factorial AP-1 reporter mRNA; actives raise or lower the signal
Outline: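 Fluorescence of labelled PCR fragments separated by capillary electrophoresis gives reporter mRNA levels. HepG2 with transfected cis-regulated reporter units, 24 h exposure; DMSO serves as baseline for bidirectional curve fits.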

[6] = ATG_AP_2_CIS: Attagene CIS-FACTORIAL HepG2 Assay for human Activator Protein 2 (AP-2) (AID 2282932); settings: HepG2 AP-2 cis-reporter, Attagene transcription factor profiling; actives raise or lower the signal
Outline: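 Multiplexed mRNA reporter assay in HepG2: cis-regulated units report endogenous factor activity after 24 h treatment. Fluorescence from capillary electrophoresis of RT-PCR products gives the signal, with DMSO as baseline.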

[7] = ATG_BRE_CIS: Attagene CIS-FACTORIAL HepG2 Assay for human Bone Morphogenetic Protein (BMP) Response Element (BRE) (AID 2282933); settings: HepG2 BMP response element reporter, Attagene transcription factor profiling; actives raise or lower the signal
Outline: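 HepG2 cells transiently transfected with CIS reporter units (endogenous TF activity, BMP response element), dosed 24 h. Reporter mRNA quantified by RT-PCR, fluorescent labelling and capillary electrophoresis; bidirectional fit vs DMSO baseline.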

[8] = biological target: Retinoic acid receptor alpha (Homo sapiens) (UniProt P10276); test: ATG_DR5_RAR_CIS: Attagene CIS-FACTORIAL HepG2 Assay for human Retinoic Acid Receptor Alpha (RARE), DR5 submotif (AID 2282934); settings: HepG2 Attagene cis-factorial RARE DR5 reporter, mRNA; actives raise or lower the signal
Chain of Retinoic acid receptor alpha (Homo sapiens) (P10276 whole entry, looked up): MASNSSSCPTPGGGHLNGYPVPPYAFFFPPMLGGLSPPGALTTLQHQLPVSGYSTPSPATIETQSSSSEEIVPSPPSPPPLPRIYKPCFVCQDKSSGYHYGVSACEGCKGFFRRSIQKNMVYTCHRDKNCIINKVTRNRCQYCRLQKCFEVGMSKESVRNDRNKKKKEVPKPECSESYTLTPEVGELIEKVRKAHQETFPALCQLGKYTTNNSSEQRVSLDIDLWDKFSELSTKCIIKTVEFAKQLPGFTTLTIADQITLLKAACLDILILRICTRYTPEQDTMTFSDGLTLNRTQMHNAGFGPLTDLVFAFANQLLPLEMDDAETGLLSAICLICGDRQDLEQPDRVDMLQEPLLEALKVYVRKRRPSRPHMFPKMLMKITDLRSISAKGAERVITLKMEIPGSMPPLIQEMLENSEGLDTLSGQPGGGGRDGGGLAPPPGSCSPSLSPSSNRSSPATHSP
Outline: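 HepG2 cells transiently transfected with multiplexed reporter units; DR5 cis-element drives reporter through endogenous transcription factors. After 24 h dosing, reporter mRNA quantified by RT-PCR, fluorescent labeling, HpaI digestion and capillary electrophoresis; bidirectional fitting versus DMSO.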

[9] = biological target: Transcription factor E2F1 (Homo sapiens) (UniProt Q01094); test: ATG_E2F_CIS: Attagene CIS-FACTORIAL HepG2 Assay for human E2F Transcription Factor 1 (AID 2282935); settings: HepG2 Attagene cis-reporter, E2F reporter RNA transcripts; actives raise or lower the signal
Chain of Transcription factor E2F1 (Homo sapiens) (Q01094 whole entry, looked up): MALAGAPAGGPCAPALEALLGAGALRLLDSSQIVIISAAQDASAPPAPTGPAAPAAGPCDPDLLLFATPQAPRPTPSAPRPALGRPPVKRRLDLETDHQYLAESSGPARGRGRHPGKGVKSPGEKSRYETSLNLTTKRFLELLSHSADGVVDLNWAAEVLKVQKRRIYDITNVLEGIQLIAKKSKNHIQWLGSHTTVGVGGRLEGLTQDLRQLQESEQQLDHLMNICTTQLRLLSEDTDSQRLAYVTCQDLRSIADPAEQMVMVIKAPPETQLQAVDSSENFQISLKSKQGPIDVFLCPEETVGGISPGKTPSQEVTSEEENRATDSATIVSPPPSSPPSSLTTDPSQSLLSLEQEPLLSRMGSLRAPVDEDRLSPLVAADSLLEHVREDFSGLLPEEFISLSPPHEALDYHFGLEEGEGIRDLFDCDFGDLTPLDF
Outline: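 Measures reporter transcript levels via RT-PCR with capillary electrophoresis detection in HepG2 cells harboring cis-regulated reporter units; 24 h post-dose; bidirectional curve fitting with DMSO as baseline.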

[10] = ATG_E_Box_CIS: Attagene CIS-FACTORIAL HepG2 Assay for human Enhancer Box (E-box) (AID 2282936); settings: HepG2 E-box cis-reporter transcription, actives raise or lower the signal
Outline: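 First, HepG2 cells receive multiple cis-regulated reporter constructs by transient transfection. Next, chemicals are applied for 24 h. Finally, reporter mRNA is quantified via RT-PCR and capillary electrophoresis, with DMSO as baseline.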

[11] = ATG_EGR_CIS: Attagene CIS-FACTORIAL HepG2 Assay for human Early Growth Response 1 (EGR1) (AID 2282938); settings: HepG2 Attagene CIS-FACTORIAL EGR reporter mRNA; actives raise or lower the signal
Outline: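 HepG2, transient MRTU transfection (cis promoters), 24 h compound. RNA → RT (oligo-dT) → PCR → 6-FAM labelling → HpaI cut → CE fluorescence. Bidirectional fit, DMSO baseline.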

[12] = ATG_M_19_CIS: Attagene CIS-FACTORIAL HepG2 Assay for M19 Transcription Factor (Internal Marker) (AID 2282939); settings: HepG2 Attagene CIS-FACTORIAL M19 internal marker reporter; actives raise or lower the signal
Outline: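 HepG2 cells transiently transfected with cis-regulated multiplexed reporter units, dosed 24 h. Reporter mRNA quantified by RT-PCR and capillary electrophoresis; internal background marker fitted bidirectionally versus DMSO.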

[13] = ATG_ERE_CIS: Attagene CIS-FACTORIAL HepG2 Assay for Estrogen Response Element (ERE) (AID 2282940); settings: HepG2 ERE cis-reporter, Attagene RNA transcript; actives raise or lower the signal
Outline: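 HepG2 cells transiently transfected with multiplexed cis-element reporter units, measuring endogenous transcription factor activity; ERE reporter mRNA quantified after 24 h exposure by RT-PCR, fluorescent labelling, HpaI digestion and capillary electrophoresis. Bidirectional change versus DMSO.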

[14] = ATG_Ets_CIS: Attagene CIS-FACTORIAL HepG2 Assay for human Erythroblast Transformation Specific (ETS) (AID 2282941); settings: HepG2 ETS cis-reporter transcription, actives raise or lower the signal
Outline: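 HepG2 cells transiently transfected with cis-promoter reporter transcription units were dosed for 24 h; reporter mRNA was measured by RT-PCR, 6-FAM primer extension, HpaI digestion and capillary electrophoresis, with bidirectional fitting against DMSO baseline.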

[15] = biological target: Hepatocyte nuclear factor 3-beta (Homo sapiens) (UniProt Q9Y261); test: ATG_FoxA2_CIS: Attagene CIS-FACTORIAL HepG2 Assay for human Forkhead box A2 (FOXA2) (AID 2282942); settings: HepG2 cis-reporter transcription factor activity, 24 h; actives raise or lower the signal
Chain of Hepatocyte nuclear factor 3-beta (Homo sapiens) (Q9Y261 whole entry, looked up): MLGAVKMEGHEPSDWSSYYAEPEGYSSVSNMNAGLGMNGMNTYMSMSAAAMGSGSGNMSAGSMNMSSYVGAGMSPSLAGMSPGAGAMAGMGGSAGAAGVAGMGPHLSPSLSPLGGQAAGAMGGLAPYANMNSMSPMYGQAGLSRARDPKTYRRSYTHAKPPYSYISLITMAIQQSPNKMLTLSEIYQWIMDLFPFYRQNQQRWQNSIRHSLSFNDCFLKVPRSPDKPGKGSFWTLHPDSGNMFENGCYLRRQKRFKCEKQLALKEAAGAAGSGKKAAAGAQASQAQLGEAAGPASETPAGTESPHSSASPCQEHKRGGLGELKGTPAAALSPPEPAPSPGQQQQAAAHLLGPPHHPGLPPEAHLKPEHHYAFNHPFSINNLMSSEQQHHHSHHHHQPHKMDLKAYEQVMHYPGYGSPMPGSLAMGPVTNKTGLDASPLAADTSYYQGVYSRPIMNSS
Outline: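 Cells: HepG2, transient multiplex reporter transfection. Exposure 24 h. Detection: reporter-specific RT-PCR, fluorescent labelling, restriction digest, capillary electrophoresis. Analysis: bidirectional curve fit, DMSO as negative control.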

[16] = ATG_FoxO_CIS: Attagene CIS-FACTORIAL HepG2 Assay for human Forkhead box O (FoxO) (AID 2282943); settings: HepG2 Attagene cis-reporter, FoxO element, mRNA; actives raise or lower the signal
Outline: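 HepG2 cells transiently transfected with cis-element-driven reporter units report endogenous FoxO activity. After 24 h chemical exposure, reporter mRNA quantified by RT-PCR, fluorescent labeling, HpaI digestion and capillary electrophoresis; bidirectional fit versus DMSO.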

[17] = ATG_GATA_CIS: Attagene CIS-FACTORIAL HepG2 Assay for human GATA Binding Protein (AID 2282944); settings: HepG2 GATA cis-element reporter, Attagene multiplex mRNA; actives raise or lower the signal
Outline: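 HepG2 cells transiently transfected with multiplexed cis-element reporter units measure endogenous GATA activity; after 24 h compound exposure, reporter mRNA quantified by RT-PCR and capillary electrophoresis. Changes fitted in both directions vs DMSO.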

[18] = ATG_M_61_CIS: Attagene CIS-FACTORIAL HepG2 Assay for M61 Transcription Factor (Internal Marker) (AID 2282937); settings: HepG2 Attagene CIS-FACTORIAL M61 internal marker reporter; actives raise or lower the signal
Outline: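 This endpoint serves as an internal background control within a multiplexed HepG2 cis-reporter panel. Cells are exposed for 24 h; reporter mRNA is amplified, fluorescently labelled and sized by capillary electrophoresis, with DMSO as negative control.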

[19] = ATG_CMV_CIS: Attagene CIS-FACTORIAL HepG2 Assay for human CMV (Internal Marker) (AID 2282928); settings: HepG2 CMV promoter reporter, transcription factor profiling; actives raise or lower the signal;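 further: endpoint acts as a background internal control marker rather than a target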
Outline: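 HepG2 cells transiently transfected with multiple cis-regulated reporter units; 24 h compound exposure. Reporter mRNA quantified by RT-PCR, 6-FAM primer-extension labeling, HpaI digestion and capillary electrophoresis; bidirectional fitting against DMSO baseline.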

Measured: AC50

CCCCCC1C(=O)CCC1CC(=O)OC (stereo not given)
inactive: [1] | [2] | [3] | [4] | [5] | [6] | [7] | [8] | [9] | [10] | [11] | [12] | [13] | [14] | [15] | [16] | [17]

CC(=O)CCC=C(C)CCC=C(C)C
inactive: [1] | [2] | [4] | [5] | [6] | [7] | [9] | [10] | [18] | [11] | [12] | [13] | [14] | [15] | [16] | [17]

CCCCCCCCOC(C)=O
inactive: [1] | [19] | [3] | [4] | [5] | [6] | [7] | [8] | [9] | [10] | [18] | [11] | [12] | [13] | [14] | [15] | [16] | [17]

CC(=O)Nc1cc(S(=O)(=O)O)cc2cc(S(=O)(=O)O)c(N=Nc3ccccc3)c(O)c12
inactive: [1] | [2] | [3] | [5] | [6] | [7] | [8] | [9] | [10] | [18] | [11] | [12] | [13] | [14] | [15] | [16] | [17]

OCC=Cc1ccccc1
inactive: [1] | [2] | [3] | [5] | [6] | [7] | [10] | [18] | [11] | [12] | [14] | [15] | [16] | [17]
active: [4] 50.1 µM

C=CC(=O)OCCCCCC
inactive: [1] | [2] | [3] | [4] | [6] | [7] | [9] | [10] | [18] | [11] | [12] | [14] | [15] | [16] | [17]

CC(C)N1C(=O)c2ccccc2C1=O
active: [13] 74.7 µM
inactive: [1] | [2] | [3] | [4] | [5] | [6] | [7] | [9] | [10] | [18] | [11] | [12] | [14] | [15] | [16] | [17]

CCC(=O)OCC=Cc1ccccc1
inactive: [1] | [2] | [19] | [5] | [6] | [7] | [10] | [11] | [12] | [13] | [14] | [15] | [16] | [17]

NC(=O)NC(N)=O
inactive: [1] | [2] | [3] | [4] | [6] | [8] | [9] | [10] | [18] | [11] | [12] | [13] | [14] | [15] | [16] | [17]
